Only some compounds are listed: those with a hit (about 9.2% of all), similar ones and a draw of the others.
NPC1 promoter act: qHTS Assay for NPC1 Promoter Activators | AID 485313, 2010 | Potency, µM (titrated, usually from 9.22 µM), most hits filed as activators | Huh7 NPC1 promoter luciferase reporter, 24 h | hit rate 2.4% among 320,000; note: nearly all actives have a fitted effect of over 60% in size
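Cells: Huh7 expressing luciferase under the NPC1 promoter, 1500/well. Seeded 2 h, compound added, incubated 24 h at 37 °C. Luciferase reagent, 10 min ambient, then luminescence.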
ELG1 DNA repair: qHTS screen for small molecules that inhibit ELG1-dependent DNA repair in human embryonic kidney (HEK293T) cells expressing luciferase-tagged ELG1; hit rate 2.3% among 330,000; HEK293T ELG1-luciferase reporter, luminescence, 16 h; DNA damage induced by 5-fluorouridine; Potency, µM (doses to about 46.1 µM), most hits filed as inhibitors; note: nearly all actives have a fitted effect of over 55% in size
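Quantitative HTS, concentration-response format. 2,000 cells/well co-treated with 5-fluorouridine and compound, 16 hr in 5% CO2 at 37 °C; ONE-Glo luminescence read after 30 min.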
ELG1 genotox: qHTS screen for small molecules that induce genotoxicity in human embryonic kidney (HEK293T) cells expressing luciferase-tagged ELG1. HEK293T ELG1-luciferase reporter, luminescence, 16 h. Potency, µM (top dose mostly 46 µM), most hits filed as activators. hit rate 1.3% among 330,000. AID 504466, 2011; note: nearly all actives have a fitted effect of over 60% in size
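HEK293T cells expressing luciferase-tagged ELG1 were exposed to compound or DMSO vehicle for 16 hr at 37 °C and 5% CO2. Luciferase activity was then measured with ONE-Glo after 30 min at room temperature.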
FLuc modulator: qHTS profiling assay for firefly luciferase inhibitor/activator using purifed enzyme and Km concentrations of substrates (counterscreen for miR-21 project) | Luciferin 4-monooxygenase (Photinus pyralis), P08659 | purified FLuc, Km substrates, luminescence inhibition | Potency, µM (titrated, usually from 57.5 µM), hits mostly inhibitors | hit rate 6.9% among 360,000; note: nearly all actives have a fitted effect of over 55% in size
Target sequence (P08659 whole entry, looked up): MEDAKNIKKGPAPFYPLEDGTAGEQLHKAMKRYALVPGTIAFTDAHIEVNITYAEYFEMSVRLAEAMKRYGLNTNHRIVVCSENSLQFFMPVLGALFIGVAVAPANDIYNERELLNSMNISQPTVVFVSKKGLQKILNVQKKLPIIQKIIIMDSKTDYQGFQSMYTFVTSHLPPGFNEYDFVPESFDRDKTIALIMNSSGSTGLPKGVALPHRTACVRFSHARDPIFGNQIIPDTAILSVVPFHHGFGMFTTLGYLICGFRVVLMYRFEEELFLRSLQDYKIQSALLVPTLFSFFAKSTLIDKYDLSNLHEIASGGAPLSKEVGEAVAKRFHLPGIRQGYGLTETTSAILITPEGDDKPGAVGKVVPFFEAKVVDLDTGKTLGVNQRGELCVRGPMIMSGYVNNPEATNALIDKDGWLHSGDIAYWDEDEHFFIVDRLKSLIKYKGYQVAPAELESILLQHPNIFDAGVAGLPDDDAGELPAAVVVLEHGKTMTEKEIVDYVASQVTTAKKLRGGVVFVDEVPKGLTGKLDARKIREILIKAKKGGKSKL
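Biochemical qHTS of compounds, final roughly 60 µM downward over six points, against 10 nM purified firefly luciferase using Km concentrations of substrates (10 uM D-luciferin, 10 uM ATP) in Tris acetate pH 7.5 buffer; luminescence output.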
SMN2 splice up: qHTS Assay for Enhancers of SMN2 Splice Variant Expression | HEK293 SMN2-luciferase splicing reporter, luminescence, 30-36 h | Potency, µM (series often up to 46.1 µM), hits mostly activators | hit rate 2.8% among 210,000; note: nearly all actives have a fitted effect of over 55% in size
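HEK293 cells carry an SMN2 […]–luciferase reporter in which exon 7 inclusion puts luciferase in frame. Cells were plated 10-12 h before compound addition, then incubated 30-36 h at 37C. ONE-Glo luminescence was read; sodium butyrate at 4.5 mM final served as control.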
Rab9 promoter act: qHTS Assay for Rab9 Promoter Activators. Huh7 Rab9 promoter-luciferase reporter, luminescence, 24 h. Potency, µM (highest dose often 9.22 µM), hits mostly activators. hit rate 2.8% among 320,000; note: nearly all actives have a fitted effect of over 60% in size
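Cells were plated at 1500 per well in reduced-serum medium with 10% FBS and left 2 h. Compound in DMSO was then added for 24 h at 37 °C. Reporter signal was read by luminescence after 10 min with luciferase detection reagent.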
Large screens that a line does not name were inactive. Calls come from the whole dose curve; as a rule, active = well fitted curve in the direction sought with a large enough effect; inconclusive = small, poorly fitted or top-dose-only effect, or another doubt; inactive = no such curve, though single readings can be large; an effect the other way counts as inactive or inconclusive.

CC(OC(=O)c1cc(-c2cccnc2)nc2ccccc12)C(=O)Nc1ccc2ccccc2c1 (stereo unspecified)	ELG1 DNA repair 18µM
COc1ccc(/C=C/C(=O)OCC(=O)Nc2ccc(Cl)c(S(=O)(=O)N(C)C)c2)cc1OC	ELG1 DNA repair inconclusive, FLuc modulator 24µM
O=S(=O)(C[C@H](O)C(Cl)(Cl)Cl)NNc1ccccc1	none (no result: NPC1 promoter act, ELG1 DNA repair, ELG1 genotox, FLuc modulator, Rab9 promoter act)
COc1ccc(-c2nc3ccccc3s2)cc1NC(=O)c1ccccc1F	none (no result: NPC1 promoter act, ELG1 DNA repair, ELG1 genotox, Rab9 promoter act)
CCN(c1ccc(OC)cc1)S(=O)(=O)c1nnc(NC(=O)c2ccco2)s1	none (no result: SMN2 splice up)
O=C1c2ccccc2C(=O)C1c1nccc2ccccc12	NPC1 promoter act 3.16µM, ELG1 DNA repair inconclusive, ELG1 genotox 0.082µM, FLuc modulator 0.151µM, SMN2 splice up 0.631µM, Rab9 promoter act 1.26µM
CCCOc1ccc(C(=O)Nc2ccc(NC(=O)c3ccccc3)c(C)c2)cc1	none (no result: NPC1 promoter act, ELG1 DNA repair, ELG1 genotox, Rab9 promoter act)
O=C(O)c1cc(-c2ccc(/C=C3\NC(=O)N(c4ccc(Cl)cc4)C3=O)o2)ccc1Cl	FLuc modulator 19µM
Cc1cccc(NC(=O)CN2C(=O)S/C(=C\c3ccc(-c4cccc(C(=O)O)c4C)o3)C2=O)c1	FLuc modulator 19µM
COc1cccc(NC(=O)CN(C)C(=O)c2ccc(-c3cccc(C(F)(F)F)c3)o2)c1	none (no result: SMN2 splice up)
CC(=O)Nc1ccc(Nc2cc(C)c3ccccc3n2)cc1	FLuc modulator inconclusive (no result: SMN2 splice up)
Cc1ccc(/C=C/C(=O)CCC(=O)O)cc1	ELG1 DNA repair inconclusive, FLuc modulator 6.75µM, Rab9 promoter act inconclusive (no result: SMN2 splice up)
CCC(CO)Nc1ncnc2c1cnn2-c1ccc(Cl)cc1 (stereo unspecified)	NPC1 promoter act 0.45µM, ELG1 DNA repair inconclusive, ELG1 genotox inconclusive, FLuc modulator 1.7µM, SMN2 splice up inconclusive, Rab9 promoter act 0.32µM
Cc1ccccc1S(=O)(=O)O[C@@H]1NS(=O)(=O)c2ccccc21	none (no result: NPC1 promoter act, ELG1 DNA repair, ELG1 genotox, FLuc modulator, Rab9 promoter act)
COc1cc(-c2noc(-c3cccs3)n2)cc(OC)c1OC	ELG1 DNA repair 23.1µM, SMN2 splice up inconclusive
COc1ccc(NC(=O)C(C)N2CCN(C)CC2)cc1 (stereo unspecified)	none (no result: SMN2 splice up)
O=C(NCc1ccccn1)C(C(=O)c1cccc([N+](=O)[O-])c1)n1cc(Cl)ccc1=O (stereo unspecified)	none (no result: SMN2 splice up)
C/C(=C\C(=S)Nc1ccccc1)Nc1ccccc1	ELG1 DNA repair inconclusive, FLuc modulator 3.79µM
CCC1=C2CC[C@H]3C(=O)N(c4ccccc4)C(=O)[C@H]3[C@H]2[C@@]2(Cc3ccccc3)C(=NCCc3c[nH]c4ccccc34)OC(=O)N2C1=O	none (no result: NPC1 promoter act, ELG1 DNA repair, ELG1 genotox, FLuc modulator, Rab9 promoter act)
Cc1ccc2nc(=O)c(NNc3ccccc3)cnc2c1	NPC1 promoter act inconclusive, ELG1 DNA repair inconclusive, ELG1 genotox inconclusive, FLuc modulator inconclusive, SMN2 splice up 17.8µM, Rab9 promoter act inconclusive
c1ccc2c(-c3nn[nH]n3)cccc2c1	none
CC(c1c(O)c2ccccc2[nH]c1=O)C1(C)CCC(O)C(C)(C)O1 (stereo unspecified)	none (no result: SMN2 splice up)
COc1ccc2nc(NC3=NCCC3)sc2c1	NPC1 promoter act 3.55µM, ELG1 DNA repair inconclusive, ELG1 genotox inconclusive, FLuc modulator 12µM, SMN2 splice up inconclusive, Rab9 promoter act 3.16µM
CC(C)CC(=O)NC(=S)Nc1ccccn1	ELG1 DNA repair inconclusive
CC(/C=C/c1ccccc1)=N\Nc1ccccc1[N+](=O)[O-]	NPC1 promoter act 4µM, ELG1 DNA repair inconclusive, FLuc modulator 7.6µM, Rab9 promoter act inconclusive
CCOc1cc(N2CCOCC2)c(OCC)cc1NC(=O)c1oc2ccccc2c1C	none
O=C(N/N=C/c1c(O)ccc2ccccc12)c1cccnc1	ELG1 DNA repair 3.7µM, FLuc modulator inconclusive (no result: SMN2 splice up)
COc1cccc(/C=N/Nc2ccc(S(=O)(=O)O)cc2)c1O	ELG1 DNA repair inconclusive, FLuc modulator inconclusive
CCNc1nc2c(c(=O)n(Cc3ccccc3)c(=O)n2C)n1Cc1ccccc1	ELG1 DNA repair 13µM

Source: PubChem (National Center for Advancing Translational Sciences (NCATS))
